Screening data as filed in PubChem.
Rows were chosen to be rich in hits. Some 1.7% of all compounds tested hit in one or more screens of this group.
GLP-1R agonist = qHTS of GLP-1 Receptor Agonists; Glucagon-like peptide 1 receptor (Homo sapiens), P43220; HEK293 GLP-1R CRE-luciferase, luminescence, 4-6 h; cells express a hypersensitive GLP-1R form; Potency, µM (top dose mostly 45.6 µM), for the others: top-dose activation, most hits filed as activators; hit rate 0.007% among 380,000; AID 624172, 2012; also: % of control where 0% means no effect
GLP-1R inv ag = qHTS of GLP-1 Receptor Inverse Agonists (Inhibition Mode) | HEK293 GLP-1R CRE-luciferase, luminescence, 24 h; GLP-1R form is constitutively active | hit rate 1.6% among 410,000 | Glucagon-like peptide 1 receptor (Homo sapiens), P43220 | Potency, µM (doses to about 38.3 µM), for inactives: at the highest dose activity change, negative = inhibition, actives largely listed as inhibitors; also: % is scaled to controls: 0 for no effect and ±100 for the full control effect; nearly all actives have a fitted effect of over 55% in size
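GLP-1R inverse agonism mode: basal reporter luminescence in engineered HEK293 cells measured after one day of compound exposure at 37 deg C, with a 12 min room-temperature detection step.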
PTHR1 agonist = qHTS for PTHR1 Agonists: Primary Screen | Parathyroid hormone/parathyroid hormone-related peptide receptor (Homo sapiens), Q03431 | hit rate 0.075% among 410,000 | Potency, µM (titrated, usually from 115 µM), inactives show at the top dose activation, actives largely listed as activators | AID 743266, 2014 | HEK293 GP2 PTHR1 cells, GloSensor cAMP luminescence, 1 h; also: nearly all actives have a fitted effect of over 55% in size
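HEK-293-derived GP2 cells expressing PTHR1 and a GloSensor cAMP reporter, 3,000/well, plated overnight, given luciferin plus IBMX (each 0.5 mM as added) for 1 h at 37 °C, then compound for 1 h at 37 °C. Luminescence was read after 15 min at room temperature.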
GLP1R cytotox = qHTS of GLP-1 Receptor Inverse Agonists: Cytotox Screen; HEK293 cAMP-luciferase reporter cells, luminescence, 24 h; Potency, µM (doses to about 38.3 µM), for inactives: at the highest dose activity change, negative = inhibition, most hits filed as inhibitors; hit rate 0.13% among 410,000; AID 624418, 2012;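 also: loss of luciferase light is scored as toxicity; % is scaled to controls: 0 for no effect and ±100 for the full control effect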
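A 23 nL compound transfer followed 12 hours of cell culture at 37 deg C; exposure then lasted 24 hr. Luciferase assay detection reagent was dispensed and plates read for luminescence after a 12 min room-temperature wait.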
Numbers without * were called inactive; i = inactive; ? = inconclusive; · = no result given; ! = repeats disagree; [ ] = dose if it differs, or a comment. Calls follow the shape of the dose curve; as a rule, active = well fitted curve in the direction sought with a large enough effect; inconclusive = small, poorly fitted or top-dose-only effect, or another doubt; inactive = no such curve, though single readings can be large; an effect the other way counts as inactive or inconclusive. Potency is read from the fitted curve at half-maximal effect.

SMILES	GLP-1R agonist	GLP-1R inv ag	PTHR1 agonist	GLP1R cytotox
COC(=O)c1sc2nc(C)cc(C)c2c1N	7%	85%	-1%	30%
Cc1ccc(Nc2nc(N)nc(CCl)n2)c(C)c1	15%	4.5µM*	-75%	-6%
O=C(COc1ccc(Br)cc1Cl)NC(=O)NC1CCCC1	12%	3.5µM*	-39%	0%
CSc1nc2cc(Oc3cccc(Cl)c3Cl)c(Cl)cc2[nH]1	5%	11µM*	-48%	-2%
COc1ccc(-n2c(=S)[nH]c3cc(C(=O)Nc4ccc(C)c(F)c4)ccc3c2=O)c(OC)c1	-2%	7.1µM*	-22%	-4%
CCOC(=O)c1ccc(NC(=O)c2cnn(-c3ccc(C)cc3C)c2C2CCN(C(=O)OC(C)(C)C)CC2)cc1	·	?	i	0%
O=C(NC(NC(=S)Nc1c(Cl)cccc1Cl)C(Cl)(Cl)Cl)c1cccc([N+](=O)[O-])c1 (configuration not stated)	-25%	5µM*	-52%	13µM*
COc1ccccc1N1CCN(Cc2nc(N)nc(Nc3ccc(C)c(Cl)c3)n2)CC1	-24%	2.2µM*	-14%	15%
CCOC(=O)Cc1csc(SCC(=O)Nc2cc(Cl)ccc2Oc2ccccc2)n1	-2%	10µM*	-44%	26%
O=C(c1cccc([N+](=O)[O-])c1)N1CCN(C/C=C/c2ccccc2)CC1	11%	-22%	-24%	?
NS(=O)(=O)c1ccc(NC(=S)N2CCN(Cc3ccc(Cl)c(Cl)c3)CC2)cc1	5%	8.9µM*	-21%	-4%
Cc1ccc(CNC(=O)c2ccc(Cl)c(S(=O)(=O)N3CCCCC3)c2)cc1	2%	10µM*	-37%	3%
CCNC(=S)N/N=C(\C)c1ccc2c(c1)OCCO2	2%	?	i	?
CCCCCOC(=O)CSc1nc2sc3c(c2c(=O)n1-c1ccccc1)CC(C)(CC)OC3 (configuration not stated)	·	-10%	-4%	20%
CCCCNC(=O)C1=C(N)C(C(=O)Nc2ccc(C)c(S(=O)(=O)N3CCCCC3)c2)SC1=Nc1ccc(C)cc1C (configuration not stated)	-5%	13µM*	i	9%
CCOC(=O)c1c(C(F)(F)C(F)(F)C(F)(F)C(F)(F)F)n[nH]c1C	-1%	10µM*	-8%	?
CN(Cc1ccc(F)cc1)C(=O)c1cccc(S(=O)(=O)N2CCN(Cc3ccccc3)CC2)c1	8%	?	-25%	-13%
O=c1n(Cc2ccccc2)nc2n1-c1cc(Cl)ccc1OC2	2%	-1%	-24%	2%
O=C(Oc1cccc2cccnc12)c1cccc([N+](=O)[O-])c1	0%	?	2%	?
COC(c1ccccc1)c1nnc(CCC(=O)N(C)CCOc2ccccc2)o1 (configuration not stated)	6%	?	-20%	11%
COc1ccc(Cl)cc1NC(=O)C1CC(=O)N(C2CCCCC2)C1 (configuration not stated)	0%	?	-3%	-16%
CN(C)c1ccc(NC(=S)c2ccccn2)cc1	-16%	5.6µM*	-24%	-27%
O=C(CSCc1cnn(-c2ccccc2)c1-n1cccc1)NCc1ccccc1F	·	13µM*	-79%	1%
CC(=O)c1ccc(N2CCN(C(=O)Nc3ccc(F)cc3F)CC2)cc1	-1%	16%	-25%	-3%
Cc1cc(Cl)cc(Cl)c1OCCOCCN(C)C	-14%	11µM*	i	0%
C=C(C)Cn1c(SCC(=O)c2ccc(OC)cc2)nc2sc3c(c2c1=O)CCCC3	·	2%	i	2%
COC(=O)[C@@]1(Cc2ccccc2)[C@H]2C(=O)N(C)C(=O)[C@H]2[C@H]2CN=C(SCC(=O)c3ccccc3)N21	-6%	30%	-8%	-10%
CCOc1ccc(NC(=O)c2cc(S(=O)(=O)NC3CCCCCC3)ccc2F)cc1	·	?	-17%	1%
